GRK2 aptamer HTS = blocks RNA aptamer binding to human GRK2. inhibition of aptamer binding, % at 10 µM. actives 0.59% (n = 330,000). bead flow cytometry, FAM-aptamer displacement from GRK2;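 active means inhibition of aptamer binding above 40%, roughly 3 SD of noise, on plates passing a quality check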;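 further: median bead fluorescence of bound FAM aptamer so fluorescent compounds give negative values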
DSG3 Ab inh = human desmoglein-3 autoantibody binding inhibition | binding (percent of control), % at 10 µM | AID 588358 | actives 0.48% (n = 310,000) | P32926 | DSG3-coupled beads, scFv-anti-DSG3-GFP binding, flow cytometry; stronger effect = lower value;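 active means binding more than 3 SD below its plate's average and above zero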;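 further: hits lower antibody fragment binding to DSG3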
Target sequence (P32926 whole entry, looked up, the tested form may be a part): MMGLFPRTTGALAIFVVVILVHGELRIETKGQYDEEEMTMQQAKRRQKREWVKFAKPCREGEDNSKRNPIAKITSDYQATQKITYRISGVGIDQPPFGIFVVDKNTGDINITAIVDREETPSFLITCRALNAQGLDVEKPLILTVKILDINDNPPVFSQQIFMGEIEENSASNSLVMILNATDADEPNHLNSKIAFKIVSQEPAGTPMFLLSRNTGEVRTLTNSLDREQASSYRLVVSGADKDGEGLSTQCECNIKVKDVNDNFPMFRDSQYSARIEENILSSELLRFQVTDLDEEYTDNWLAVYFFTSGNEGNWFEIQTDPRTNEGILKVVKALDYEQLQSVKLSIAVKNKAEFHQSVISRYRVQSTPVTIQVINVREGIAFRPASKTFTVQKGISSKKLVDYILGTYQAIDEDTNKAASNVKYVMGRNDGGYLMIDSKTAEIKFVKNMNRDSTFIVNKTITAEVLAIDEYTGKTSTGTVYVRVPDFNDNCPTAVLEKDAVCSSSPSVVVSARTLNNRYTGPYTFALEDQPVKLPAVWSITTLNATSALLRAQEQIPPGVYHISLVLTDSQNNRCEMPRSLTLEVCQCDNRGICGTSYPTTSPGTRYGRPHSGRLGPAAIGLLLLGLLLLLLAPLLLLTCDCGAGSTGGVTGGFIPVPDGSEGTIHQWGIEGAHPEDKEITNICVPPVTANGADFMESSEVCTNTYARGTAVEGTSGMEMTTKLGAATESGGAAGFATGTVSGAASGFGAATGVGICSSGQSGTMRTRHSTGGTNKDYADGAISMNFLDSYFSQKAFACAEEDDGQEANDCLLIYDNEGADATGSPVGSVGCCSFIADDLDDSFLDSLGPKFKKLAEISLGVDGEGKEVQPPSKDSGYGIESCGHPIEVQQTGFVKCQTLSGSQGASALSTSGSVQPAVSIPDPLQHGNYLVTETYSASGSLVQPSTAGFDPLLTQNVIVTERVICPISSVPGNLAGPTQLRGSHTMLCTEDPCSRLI
PREPL inhibitor = inhibitors of human prolyl oligopeptidase-like enzyme PREPL. Q4J6C6. recombinant PREPL, fluorescence polarization activity-based probe. inhibition, % at 5.96 µM. actives 0.68% (n = 320,000); in the data active means inhibition above about 43%
VLA-4 inh = inhibition in a human VLA-4 binding assay; P13612; VLA-4 expressing cells, ligand binding flow cytometry; inhibition, % (about 7 µM as worked out from the volumes in the protocol); actives 0.2% (n = 330,000); AID 2557; in the data active means inhibition above about 50%
GASC-1 inh = blocks human GASC-1 demethylase activity | AID 2099 | GST-JMJD2C(1-420) H3K9me3 demethylation, DELFIA europium | actives 0.069% (n = 330,000) | Q9H3R0 | inhibition, % at 2.35 µM;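 active means more than half of a compound's replicate wells show inhibition beyond 50%, single wells judged on their own value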;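 further: signal counts dimethyl H3K9 product captured on neutravidin plate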
VLA-4 allo CP = confirmation of allosteric modulators of human VLA-4 integrin; actives 2% (n = 1,300); AID 2813; shares compounds with VLA-4 inh; U937 cells, HUTS-21 LIBS mAb binding, flow cytometry; LDV ligand present at threefold Kd; inhibition, % at 6.7 µM; in the data active means inhibition above about 40%
Numbers stand for hits; 0 = inactive; - = not tested or not shown. Hits are enriched below; roughly 1.6% of the tested compounds scored in any of these assays.

SMILES	GRK2 aptamer HTS	DSG3 Ab inh	PREPL inhibitor	VLA-4 inh	GASC-1 inh	VLA-4 allo CP
O=C(COC(=O)c1ccc(Cl)c([N+](=O)[O-])c1)NC1CCCC1	0	0	0	0	0	-
COc1ccc(C(=O)N2CCN(c3ccccn3)CC2)cc1[N+](=O)[O-]	0	0	0	0	0	-
O=C(O)c1ccc2c(c1)C(=O)N(c1cccc3ccccc13)C2=O	0	0	0	57.8	0	0
CC(C)Cn1c(-c2cccnc2)nc2c1c(=O)[nH]c(=O)n2CC(C)C	0	0	0	0	0	-
O=S(=O)(Nc1ncccn1)c1ccc(F)cc1	0	0	-	0	0	0
CC(C)(C)NCC(O)CON=C1c2ccccc2-c2ccccc21 (stereo not drawn)	0	0	0	54.7	0	0
Cc1ccc(S(=O)(=O)N(C)/N=C2/C(=O)N(CC(=O)O)c3ccccc32)cc1	0	0	0	0	0	-
COc1cc(SC)ccc1C(=O)N1CCCc2ccccc21	0	0	0	0	0	-
COc1ccc(OC)c2c1C(=O)c1ccccc1C2=O	0	-	0	0	0	-
CC(C)(C)NC(=O)Cn1nnc(-c2ccccc2NC(=O)c2ccco2)n1	0	0	0	0	0	-
CS(=O)(=O)Nc1ccc(C(=O)Nc2ccccc2C(=O)NCc2ccco2)cc1	0	0	0	0	0	-
O=C1COc2ccc(-c3n[nH]c(=O)c4ccccc34)cc2N1	0	0	0	0	0	-
Cc1cc(C)nc(/N=C2\NC(=O)CC(C(=O)O)N2c2ccc(F)c(Cl)c2)n1 (stereo not drawn)	0	-	0	0	0	-
COc1cc(/C=C/C(=O)OCC(=O)Nc2c(C)n(C)n(-c3ccccc3)c2=O)ccc1OCC#N	0	0	0	61	0	0
O=C(CN1C(=O)c2cccc3cccc1c23)Nc1cccnc1	0	0	0	0	0	-
O=C(Nc1ccc2c(c1)C(=O)N(c1ccccc1)C2=O)c1cccs1	0	86.6	0	50.3	0	0
CCCCOc1ccc(C(=O)OCC(=O)N2CCCCCC2)cc1	0	0	0	0	0	0
COc1ccc(OCC(=O)NCCCCCCNC(=O)COc2ccc(OC)cc2)cc1	0	0	0	0	0	-
CC(CCc1ccccc1)NC(=O)C(C)OC(=O)c1ccco1 (stereo not drawn)	0	0	0	0	0	-
CCOC(=O)CNC(=O)c1sc(NC(=O)c2cccc(F)c2)nc1C	0	-	0	0	0	-
COc1cccc(-c2sc3ccc(OC)cc3c2-c2ccc(OCCN3CCOCC3)cc2)c1	0	0	0	0	0	0
COc1ccc(-n2c(SC)nc(O)c(Cc3ccccc3)c2=O)cc1	0	0	0	0	0	-
CC(=O)NC(=S)Nc1ccc(NC(=O)c2cccs2)cc1	0	0	0	0	0	0
O=C(/C=C/c1ccccc1)NNC(=O)c1ccco1	0	0	0	0	0	-
COc1ccc(C(=O)OC(C)C(=O)NC(C)CCc2ccccc2)cc1OC (stereo not drawn)	0	0	0	0	0	0
SMILES	GRK2 aptamer HTS	DSG3 Ab inh	PREPL inhibitor	VLA-4 inh	GASC-1 inh	VLA-4 allo CP
O=c1oc(C2(O)CCCCC2)cc2ccc(-c3ccc4[nH]ccc4c3)cc12	0	0	0	0	-	-
CCOC(=O)c1ccc(NC(=O)c2ccc3c(c2)C(=O)N(Cc2cccnc2)C3=O)cc1	0	0	0	0	0	-
COc1ccc(-c2nc3ccccc3c(=O)n2N)cc1	0	0	0	0	0	-
O=C1OC(c2ccccc2)(c2ccc3cc(O)ccc3c2)c2ccccc21 (stereo not drawn)	-	0	-	-	-	-
CC(C)N1CCN(Cc2ccncc2)CC1CCO (stereo not drawn)	0	0	0	0	0	-
O=C1C2CCCCN2C(=O)N1CCN1CCN(c2ccc([N+](=O)[O-])cc2)CC1 (stereo not drawn)	0	0	0	93.2	0	0
CS(=O)(=O)c1ccc(Cl)c(NC(=O)COC(=O)c2cccc(C#N)c2)c1	0	0	0	0	0	-
Cc1ccc(S(=O)(=O)N(C)c2ccc(C(=O)Nc3c(C)n(C)n(-c4ccccc4)c3=O)cc2)cc1	0	0	0	0	0	-
COc1cccc(-c2ccc(NC(=O)C3CCCN(Cc4nccn4C)C3)cc2)c1 (stereo not drawn)	0	0	0	0	0	-
O=C(O)CN1C(=O)/C(=C/c2ccccc2Cl)Oc2ccccc21	0	0	0	0	0	-
O=C(NC1CCCC1)C(c1ccncc1)N(Cc1ccccc1)C(=O)Cc1cccs1 (stereo not drawn)	0	0	0	0	0	-
Cc1sc2cc3c(c(C(=O)c4ccccc4)[n+]2c1C)-c1cccc2cccc-3c12	0	-	0	0	0	-
CCOC(=O)C1=C(C)N(C)C(=O)NC1c1c(C)nn(-c2ccc(C)cc2)c1Cl (stereo not drawn)	0	0	0	0	0	-
O=S(=O)(c1cccc(C(F)(F)F)c1)N1CCN(S(=O)(=O)c2ccc3c(c2)OCCO3)CC1	0	0	0	0	0	-
Cc1cc(-c2csc(N)n2)c(C)n1-c1ccc(Cl)c(Cl)c1	0	0	0	0	0	-
COc1ccc(NC(=O)CCCn2nc(C)c3c(C)n(-c4ccccc4)nc3c2=O)cc1	0	0	0	0	0	-
CC1(C)CC(N2CCCC2)=CC(=[N+]2CCCCC2)C1	0	0	0	50	0	0
CCS(=O)(=O)N1CCC(C(=O)Nc2cccc(F)c2)CC1	0	0	0	0	0	-
O=C(Nc1ccc(Cl)cc1)Nc1ccc(S(=O)(=O)Nc2ncccn2)cc1	0	0	0	0	0	-
O=C(NCCc1nc2ccccc2[nH]1)/C(=C/c1ccco1)NC(=O)c1ccc(Br)o1	0	0	0	0	0	0
Cc1ccc(S(=O)(=O)N2CCCCC2)cc1NC(=O)Cn1ncc(Cl)c(Cl)c1=O	0	-	0	0	0	-
CC(Oc1cccc(Cl)c1)C(=O)Nc1nc(-c2ccccn2)cs1 (stereo not drawn)	0	0	0	52.6	0	0
CCS(=O)(=O)N1CCN(CC(=O)NC2CCCCC2)CC1	0	0	0	0	0	-
CCC(CC)NC(=O)COC(=O)c1cccc(C)c1O	0	0	0	0	0	-
Cc1cccc(N(C)S(=O)(=O)c2ccc3c(c2)C(C)(C)C(=O)N3C)c1	0	0	0	0	0	0
SMILES	GRK2 aptamer HTS	DSG3 Ab inh	PREPL inhibitor	VLA-4 inh	GASC-1 inh	VLA-4 allo CP
COc1cc(C(=O)OCC(=O)NC2CCCCC2)cc(OC)c1OC	0	0	0	0	0	0
COc1ccc(OC)c(/C=N/c2c(-c3ccc(O)c(OC)c3)nc3ccccn23)c1	0	0	0	51	0	0
COCCN1CCN(C(=O)C2CCC(=O)N(CCc3cccc(F)c3)C2)CC1 (stereo not drawn)	0	0	0	0	0	-
Cc1ccc(-c2nn3c(C)nnc3c3ccccc23)cc1S(=O)(=O)NCCN1CCOCC1	0	0	0	0	0	0
CC(=O)c1ccc2c(c1)N(CCCN1CCC(CCO)CC1)c1ccccc1S2	0	0	0	0	-	-
Cc1ccc(Cn2cc(SCC(=O)Nc3nccs3)c3ccccc32)cc1	0	0	0	0	0	-
O=C(Nc1cccc(C(=O)N2CCCCC2)c1)c1ccccc1Br	0	0	0	0	0	-
Cn1cccc1Cc1nnc(SCC(=O)NCc2ccccc2)n1-c1ccc(F)cc1	0	0	0	0	0	-
O=C(Nc1ccccc1Cl)c1cc[n+]([O-])cc1	0	0	0	0	0	-
COC(=O)C(Cc1cnc[nH]1)NC(=O)C1CCC(=O)N1 (stereo not drawn)	0	0	0	57.9	0	0
Cn1cccc1C(=O)NC(=O)COC(=O)c1ccccc1O	0	0	0	55	0	0
O=C(/C=C/c1ccccc1)C1=C(O)C(=O)N(CCO)C1c1ccccc1[N+](=O)[O-] (stereo not drawn)	0	0	0	51.3	0	0
O=S(=O)(Nc1ccncc1)c1ccccc1	0	0	0	0	0	-
